What was measured:
Format in all cases: functional
[1] = target: Solute carrier family 2, facilitated glucose transporter member 1 (Homo sapiens) (UniProt P11166); assay: ST_JUDE_LEISH: Cytotoxicity at 2uM final concentration against transgenic Leishmania Mexicana promastigotes LmGLUT1 that are glucose transport deficient and complemented with the human glucose transporter GLUT1. Activity is measured by DNA content using SYBR green in vitro
[2] = target: Hexose transporter 1 (Plasmodium falciparum) (UniProt O97467); assay: ST_JUDE_LEISH: Cytotoxicity at 2uM final concentration against transgenic Leishmania Mexicana promastigotes LmPfHT that are glucose transport deficient and complemented with the Plasmodium falciparum hexose transporter. Activity is measured by DNA content using SYBR green in vitro
[3] = target: Glucose transporter (Leishmania mexicana) (UniProt O61059); assay: ST_JUDE_LEISH: Cytotoxicity at 2uM final concentration against transgenic Leishmania Mexicana promastigotes LmGT2 that are glucose transport deficient and complemented with the L. Mexicana glucose transporter 2. Activity is measured by DNA content using SYBR green in vitro

Chain of Solute carrier family 2, facilitated glucose transporter member 1 (Homo sapiens) (P11166 whole entry): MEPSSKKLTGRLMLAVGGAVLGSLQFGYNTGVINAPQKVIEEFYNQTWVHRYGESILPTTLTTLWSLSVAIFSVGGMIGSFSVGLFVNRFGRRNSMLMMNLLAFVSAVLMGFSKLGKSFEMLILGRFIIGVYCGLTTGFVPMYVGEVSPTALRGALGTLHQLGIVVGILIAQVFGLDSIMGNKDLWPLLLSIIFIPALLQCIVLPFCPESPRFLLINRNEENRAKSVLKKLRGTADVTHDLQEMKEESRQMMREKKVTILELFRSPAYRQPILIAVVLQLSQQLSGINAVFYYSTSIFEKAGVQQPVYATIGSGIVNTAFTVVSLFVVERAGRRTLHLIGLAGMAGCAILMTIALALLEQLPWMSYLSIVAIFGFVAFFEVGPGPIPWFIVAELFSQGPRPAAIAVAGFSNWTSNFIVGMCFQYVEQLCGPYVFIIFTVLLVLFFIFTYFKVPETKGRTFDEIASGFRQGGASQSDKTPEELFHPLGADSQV

SMILES	inhibition [1] [%]	inhibition [2] [%]	inhibition [3] [%]
CC(C)Cn1ccc2c3c(N)nc(N)nc3ccc21	27.1	47.5	17
COc1cccc(NC(=O)NC2CCN(CCCCCNC(=O)/C=C/c3ccc(Cl)c(Cl)c3)CC2)c1	0.13	0.47	3.52
CN(C)c1ccc2c(c1)Sc1cc(N(C)C)ccc1N2C(=O)c1cccc(C(=O)O)c1	-1.08	-0.19	7.43
Cc1cc(=NN=Cc2cccc(Cl)c2)c2ccc(F)cc2[nH]1	0.61	1.03	1.04
CC1CN(Cc2cccc(C#N)c2)CCN1c1ccc(NC(=O)c2cccs2)cc1 (stereo not drawn)	6.93	7.96	4.53
CCNc1cc(C(=O)N[C@@H](Cc2ccccc2)[C@H](O)CNC(C)CC(C)C)c(F)c(N2CCCCS2(=O)=O)c1 (stereo partly drawn)	2.89	3.43	2.55
COC(=O)Cc1ccc(N)c2ccccc12	-0.85	-0.46	-2.13
O=C(Nc1cccc(-c2nn3ccccc3c2-c2ccnc(Nc3cccc(C(F)(F)F)c3)n2)c1)c1c(F)cccc1F	0.32	1.06	0.07
COc1ccc2c(=O)c3ccc(OC)cc3[nH]c2c1	1.08	-2.12	-0.67
NCc1cccc(-c2ccc3ccnc(N)c3c2)c1	0.01	0.05	1.2
CC(C)(C)NCc1cc(Nc2ccnc3cc(Cl)ccc23)ccc1F	7.77	8.36	9.71
Cc1c(CNCCCNc2nc3ccncc3[nH]2)sc(Br)c1Br	6.56	-2.83	4.11
O=C(Nc1ccc(F)c(C(F)(F)F)c1)NC1CCN(CCCCCNC(=O)C2CC2c2ccc(Cl)c(Cl)c2)CC1 (stereo not drawn)	4.2	3.79	4.44
COc1cccc2c(N/N=C/c3ccc([N+](=O)[O-])cc3)ccnc12	11.3	6.04	1.25
O=S(=O)(c1ccc(OCc2ccc(Cl)cc2)cc1)c1cc2c(cc1OCc1ccccc1)CCN(CC1CC1)CC2	0.01	-1.17	-3.24
Cc1cc(CNC(=O)[C@H](CC2CCCCC2)Nc2ccc(C#N)c3ccccc23)c(C(F)(F)F)o1	1.15	1.57	-1.16
CCCOc1cc(OCCC)cc(-c2ccc(C(=O)Nc3ccc4ccc(C)nc4c3)c(=O)[nH]2)c1	1.35	0.78	3.33
CC1(C)NC(N)=NC(=N)N1OCCCOc1cccc2ccccc12	54.8	61.1	45.4
COc1ccc(CNCc2cccc(-c3ccc(-c4nc5ccccc5[nH]4)s3)c2)cc1	5.19	3.24	2.44
N#CC(c1cccc(Cl)c1)c1ccc2c(C(F)(F)F)cc(C(F)(F)F)nc2n1 (stereo not drawn)	9.02	7.47	6.02
CCC(=O)OC(CCN(CC)CC)(c1ccccc1)c1ccccc1	1.98	1.16	1.58

Source: ChEMBL document CHEMBL3433997, “St. Jude Leishmania screening dataset” (2016)
